# a7 integrin act = activates integrin-mediated alleviation for muscular dystrophy; alpha7betagal myoblasts, beta-gal FDG fluorescence, 48 h; Potency, µM (doses to about 38.3 µM), for inactives: top-dose activation, usual class: activators; hit rate 0.064% among 350,000;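 further: potency means the concentration at half of the fitted maximal effect; 100% = response of the positive control SU9516; nearly all actives have a fitted effect of over 60% in size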
#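 alpha7betagal+/- myoblasts (passage 13, 250/well) treated 48 h at 37C with compounds at 1:260 dilution of DMSO stock. Lysed, then beta-galactosidase activity read as FDG fluorescence (ex 480/em 540) after 30 min, with pre-read for autofluorescence.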
# DRD3 antagonist = blocks the human D3 dopamine receptor; P35462; D3R cells, DiscoveRx beta-arrestin luminescence, antagonist mode; active compounds read low; max response, negative = inhibition, %; hit rate 2.5% among 360,000; in the data active means max response below about -50%; inconclusive means no clear call, values can overlap the other calls; further: on the % scale 0 is the no-effect control and ±100 the full control effect
#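 Cells plated overnight at 1500 cells/well, then exposed to library compounds with dopamine controls for 90 minutes at 37 degrees C. DiscoveRx reagent added for 30–60 minutes at room temperature; luminescence read, quantitative HTS format.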
# MBNL1-CUG inh = blocks human MBNL1 binding to CUG repeat RNA; TR-FRET MBNL1-His/biotin-(CUG)12 binding, 665/545 ratio; Potency, µM (titrated, usually from 57.5 µM), inactives show at the highest dose activity change, negative = inhibition, actives largely listed as inhibitors; hit rate 0.036% among 280,000; AID 2675; active means well fitted inhibition curve with a large enough effect in the signal ratio, with a control signal flat, not every such curve was filed as active; inconclusive means small, poorly fitted or top-dose-only effect, or effect the other way, or a change in a side signal; inactive means no such curve, though single readings can be large or run the other way; the % refers to the signal ratio; further: potency means the concentration at half of the fitted maximal effect; on the % scale 0 is the no-effect control and ±100 the full control effect
#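 Compound titration spanned 92 nM–58 uM against the MBNL1-His/biotin-(CUG)12 complex. After 60 min at room temperature with 5 nM streptavidin-XL665 and 0.055 ng/ul terbium anti-His, ratiometric 665/545 nm emission (Ex 340 nm) normalized to controls.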
# CBFb-RUNX1 inh = blocks binding between human CBF-beta and RUNX1; Q01196+Q13951; AlphaScreen CBFb-His/RUNX1-biotin binding, biochemical; Potency, µM (highest dose often 59.8 µM), for inactives: top-dose activity, negative = inhibition, hits mostly inhibitors; 230,000 tested, under 10 active; further: % of control where 0% means no effect
# Target sequence (Q01196 whole entry, looked up): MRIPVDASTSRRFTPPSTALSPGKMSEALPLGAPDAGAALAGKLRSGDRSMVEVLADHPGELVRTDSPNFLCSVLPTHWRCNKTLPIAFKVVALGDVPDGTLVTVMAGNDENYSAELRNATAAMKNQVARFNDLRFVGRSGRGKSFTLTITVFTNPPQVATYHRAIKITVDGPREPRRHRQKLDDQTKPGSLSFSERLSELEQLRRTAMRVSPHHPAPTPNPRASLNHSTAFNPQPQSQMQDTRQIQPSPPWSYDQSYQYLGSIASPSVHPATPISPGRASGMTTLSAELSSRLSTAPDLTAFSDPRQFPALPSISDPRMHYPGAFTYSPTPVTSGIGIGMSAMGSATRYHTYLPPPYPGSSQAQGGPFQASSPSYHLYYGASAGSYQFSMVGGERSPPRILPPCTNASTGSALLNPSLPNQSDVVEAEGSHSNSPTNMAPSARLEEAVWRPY
# Target sequence (Q13951 whole entry, looked up): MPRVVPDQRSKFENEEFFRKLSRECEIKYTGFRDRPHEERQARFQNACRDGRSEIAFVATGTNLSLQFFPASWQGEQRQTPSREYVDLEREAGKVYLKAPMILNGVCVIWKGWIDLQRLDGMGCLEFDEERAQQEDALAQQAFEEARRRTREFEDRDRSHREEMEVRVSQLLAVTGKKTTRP
#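 AlphaScreen proximity signal reports loss of binding between His-tagged CBF-beta and biotin-labelled RUNX1, each at 30 nM. Proteins are pre-associated for 20 minutes, compounds added for 15 minutes, then beads for 90 minutes, all at ambient temperature.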
# PTHR1 agonist = agonists of human PTHR1 parathyroid hormone receptor. Potency, µM (top dose mostly 115 µM), for inactives: at the top dose activation, actives largely listed as activators. Q03431. hit rate 0.075% among 410,000. HEK293 GP2 PTHR1 cells, GloSensor cAMP luminescence, 1 h; further: potency means the concentration at half of the fitted maximal effect; nearly all actives have a fitted effect of over 55% in size
#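 HEK-293-derived GP2 cells expressing PTHR1 and a GloSensor cAMP reporter, 3,000/well, plated overnight, given luciferin plus IBMX (each 0.5 mM as added) for 1 h at 37 °C, then compound for 1 h at 37 °C. Luminescence was read after 15 min at room temperature.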
# D3 ag = activates the human D3 dopamine receptor. max activation, %. P35462. hit rate 0.58% among 410,000. D3R DiscoveRx beta-arrestin cells, luminescence, 90 min; in the data active means max activation above about 30%; further: 0% is about no effect
#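 Agonist-mode cell screen: cells plated at 1500/well and incubated overnight at 37 °C, then exposed to library compounds for 90 min at 37 °C. Detection reagent was added for 30–60 min at room temperature, and luminescence was read.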
# Active calls of the source: *; i = inactive; ? = inconclusive; / = no result given; [ ] = remark or other dose. Compounds with a hit are over-represented: about 2.8% of the library has one in this group of screens. Unless noted, the call rests on the fitted dose curve; in most records, active means well fitted curve in the direction sought with a large enough effect; inconclusive means small, poorly fitted or top-dose-only effect, or another doubt; inactive means no such curve, though single readings can be large; an effect the other way counts as inactive or inconclusive.
SMILES,a7 integrin act,DRD3 antagonist,MBNL1-CUG inh,CBFb-RUNX1 inh,PTHR1 agonist,D3 ag
CCOc1cc(C(=S)N2CCCC2)ccc1OCC(=O)Nc1c(C)cc(C)cc1C,-24%,-55*,6%,1%,-10%[57.5 µM],-17
COc1ccc2[nH]c(C)c(C(=O)CN3CCN(C/C=C/c4ccccc4)CC3)c2c1,-20%,-57*,3%,-3%,-3%,2
O=C(NNS(=O)(=O)c1ccccc1F)c1sccc1-n1cccc1,44%,-19,-1%,9%,-21%,3
Fc1ccc(OCCCCCCN2CCCC2)cc1,-37%,-29,-8%,-3%,i,-33
COc1ccc([C@H]2C[C@@H](O)[C@H](n3cc(COC(=O)c4ccccc4)nn3)CN2C(=O)c2cccs2)cc1,6%,-10,/,/,-19%,-1
CN(CC(=O)Nc1ccc(OC(F)(F)F)cc1)C(=O)/C=C/c1cc2c(cc1[N+](=O)[O-])OCO2,-12%,-95*,/,/,-31%,-30
COc1ccc(C(C(=O)NCc2ccccc2)N(C(=O)Cn2nnc3ccccc32)c2cccc(OC)c2)cc1 (stereo not drawn),/,/,/,/,6%,9
Cc1ccccc1-n1c(=O)n(Cc2ccc(C(=O)O)cc2)c(=O)c2[nH]cnc21,15%,6,0%,/,i,8
COc1ccc(-c2nnn(CC(=O)N3CCOCC3)n2)cc1,4%,-60*,-5%,4%,i,5
CCc1ccc(-c2cc3c(=O)n(CC(=O)NCCCN4CCC(Cc5ccccc5)CC4)nc(C)n3n2)cc1,-3%,-15,-4%,/,6%,-15
Cc1ccc(C)c(SCC(=O)OCC(=O)NCCNC(=O)COC(=O)CSc2cc(C)ccc2C)c1,-7%,-3,/,/,-12%,-5
CCNCCC(=O)N1c2ccccc2Sc2ccc(C(F)(F)F)cc21,7%,-70*,-7%,/,i,-11
COc1ccc(C(NC(=O)C2CCN(CCOc3ccc(F)cc3)CC2)c2cccs2)cc1 (stereo not drawn),/,-68*,/,/,-9%,-24
COc1ccc(CC(=O)NNC(=O)Cc2ccc(OC)cc2)cc1,/,/,-6%,3%,/,/
COC(=O)c1c(NC(=O)c2ccc(C(=O)c3ccccc3)cc2)sc2c1CC(C)(C)NC2(C)C,-5%,-11,/,/,i,1
C=CCc1ccccc1OCCCCN1CCCC1,-43%,-83*,-1%,14%,i,-12
c1ccc(COc2cccc(-c3cc4nc(NCCCn5ccnc5)ccn4n3)c2)cc1,/,10,/,/,-9%,0
CCNC(=S)NNC(=O)CCn1cc(C)cn1,26%,-28,-3%,-16%,i,-8
CC(=O)Nc1ccc2c(c1)Cc1cc(N3C(=O)C=CC3=O)ccc1-2,-76%,-64*,/,/,-11%,-7
Cc1ccc(Nc2cc(C)nc(-n3nc(C)cc3C)n2)cc1,/,/,/,/,14%,-10
COc1ccc(CNC(=O)C2(c3cccs3)CCOCC2)cc1,/,/,/,/,i,-8
CS(=O)(=O)N(Cc1ccc(C(=O)NC2CCCC2)cc1)c1ccccc1,10µM*,-3,-10%,7%,i,2
Cc1ccccc1C(=O)NCc1ccc2c(c1)CCN2C(=O)c1ccc(F)cc1,/,/,/,/,1%,5
CCCCN(C)CCOc1ccccc1OCC,-15%,-98*,/,3%,-12%,-19
NC(=O)CCN1CCN(CCOC2Cc3cc(Cl)ccc3Sc3ccccc32)CC1 (stereo not drawn),-40%,-86*,13%,2%,-22%,-6
SMILES,a7 integrin act,DRD3 antagonist,MBNL1-CUG inh,CBFb-RUNX1 inh,PTHR1 agonist,D3 ag
COc1ccc(NC(=O)/C(Cl)=C(/Cl)S(=O)(=O)Cc2ccc(C)cc2)cn1,-45%,-77*,-3%,-3%,-24%,-7
O=C1C2CCCN2C(=O)N1CCCCN1CCN(c2ccc(F)cc2)CC1 (stereo not drawn),7%,-75*,-2%,0%,-3%,-9
CC12CCC(=O)N1C(C(=O)Nc1cccc(F)c1)CS2 (stereo not drawn),30%,3,-3%,/,i,-10
O=C(COc1ccc([N+](=O)[O-])cc1)NNC(=O)Nc1cccc(F)c1,11%,-15,?,/,i,-39
CSc1ccc(C(=O)C2CCCN(S(=O)(=O)c3c(C)noc3C)C2)cc1 (stereo not drawn),15%,19,17%,6%,-35%,-8
CCOc1ccc(C(C)(C)C)cc1S(=O)(=O)n1nc(C)cc1C,-34%,-50*,-10%,18%,-18%,-1
OC(CSc1c(Cl)cccc1Cl)CN1CCN(c2ccccc2F)CC1 (stereo not drawn),-26%,-56*,-6%,10%,-22%,20
O=c1oc2ccccc2nc1/C=C(O)/C=C/c1ccc(F)cc1,-33%,-15,-15%,-2%,i,0
COc1ccc(OC)c(Nc2nc(=O)c3cccnc3s2)c1,15%,-10,6%,-4%,16%,-4
COc1ccccc1OCCNC1CCCC1,19%,-76*,-3%,1%,i,-7
O=C(COc1cccc(NC(=O)c2cccc([N+](=O)[O-])c2)c1)c1ccc(F)cc1,19%,-13,?,-14%,-31%[57.5 µM],4
Cc1sc2ncnc(SCC(=O)N3c4ccccc4Sc4ccc(Cl)cc43)c2c1C,-20%,11,-13%,-6%,i,3
Cc1cc(C)c2c(=O)[nH]c(SCc3ccc([N+](=O)[O-])cc3)nc2n1,7%,-69*,-7%,-2%,-6%,-1
CCCSc1nsc(NC(=O)C(c2ccccc2)c2ccccc2)n1,-40%,-71*,-3%,3%,-15%[57.5 µM],-9
CC1CCCN(CCOCCOc2ccc(Cl)cc2Br)C1 (stereo not drawn),-63%,-100*,-1%,8%,14%,-53
Cc1ccc(Cl)c(OCCN2CCc3ccccc3C2)c1,-16%,-60*,4%,/,-44%,7
Cn1c(SCC(=O)NCCc2ccccc2)nnc1C1CCCCC1,0%,-9,2%,/,i,-2
COc1ccc(OC2(C)CCN(Cc3ccc(-c4ccccc4)o3)C2)cc1 (stereo not drawn),/,-128*,/,/,-19%,-18
C=CCc1cccc(OC)c1OCCOCCn1ccnc1,17%,9,9%,?,i,3
CCCc1oc(C(=O)O)cc1CN,8%,-7,10%,-7%,18µM*,0
Cc1nn(C)c2c1c(C(F)(F)F)cc(=O)n2CC(=O)Nc1ccc(F)cc1F,/,/,/,/,i,6
CC(=O)Oc1oc(-c2ccccc2)nc1C=Nc1ccc(N(C)C)cc1,8%,-14,3%,9%,i,1

# Assay outcomes from PubChem.
